Compound activity (PubChem BioAssay)
Six1-Eya2 blk = blocks human Six1 binding to Eya2. hit rate 0.56% among 360,000. AlphaScreen GST-Six1/His-Eya2 binding, biochemical; hits give low values. activity change, % (concentration not given with the values). Q15475+O00167; in the data active = activity change below about -65%; inconclusive = mostly about -30% to -63%
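Six1/Eya2 binding was read as AlphaScreen signal after compounds were pinned into GST-Six1 plus His-tagged Eya2 (5X stock 250/500 nM) in pH 8.0 Tris/NaCl/TCEP buffer, beads added, then incubated 1 h, 37 C, dark.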
TDP1 inh = inhibitors of human tyrosyl-DNA phosphodiesterase TDP1; Q9NUW8; recombinant TDP1, AlphaScreen DNA substrate cleavage; Potency, µM (series often up to 130 µM), for the others: at the highest dose activity change, negative = inhibition, hits mostly inhibitors; hit rate 0.28% among 350,000; also: potency is read from the fitted curve at half-maximal effect; nearly all actives have a fitted effect of over 40% in size
Target sequence (Q9NUW8 whole entry, looked up): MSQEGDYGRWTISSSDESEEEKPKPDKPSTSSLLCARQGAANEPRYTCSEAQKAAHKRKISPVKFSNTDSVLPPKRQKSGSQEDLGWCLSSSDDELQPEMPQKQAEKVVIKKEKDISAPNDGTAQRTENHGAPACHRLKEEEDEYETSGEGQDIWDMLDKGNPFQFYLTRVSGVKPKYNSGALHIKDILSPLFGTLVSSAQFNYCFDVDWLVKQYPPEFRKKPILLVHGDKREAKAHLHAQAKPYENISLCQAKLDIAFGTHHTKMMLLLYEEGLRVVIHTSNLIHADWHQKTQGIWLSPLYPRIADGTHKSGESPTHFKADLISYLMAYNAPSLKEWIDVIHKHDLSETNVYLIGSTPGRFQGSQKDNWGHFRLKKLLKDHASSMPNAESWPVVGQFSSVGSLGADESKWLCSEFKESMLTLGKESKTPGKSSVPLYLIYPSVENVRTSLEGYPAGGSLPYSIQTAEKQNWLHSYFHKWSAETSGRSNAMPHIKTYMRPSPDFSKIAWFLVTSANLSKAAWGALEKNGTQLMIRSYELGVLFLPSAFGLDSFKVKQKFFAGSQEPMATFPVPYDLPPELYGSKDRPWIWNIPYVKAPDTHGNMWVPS
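Steps: enzyme plus compound, 15 min RT; add biotin/phosphotyrosine-FITC oligonucleotide (15 nM final), react 5 min; add donor/acceptor beads (10 ug/ml final), 10 min; read AlphaScreen. Tdp1 at 1 nM final.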
IL-1B inflam inh = blocks inflammasome-driven IL-1 beta release | THP-1 LPS/ATP IL-1B secretion, AlphaLISA, 16 h; hits give low values | activity change, % at 57.5 µM | hit rate 4.7% among 360,000 | AID 743279; in the data active = activity change below about -50%; inconclusive = mostly about -30% to -49%
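Secreted IL-1B measured by AlphaLISA bead assay after 16 h compound exposure of THP-1 cells; compounds (final up to 57.5 uM) added 1 h before LPS (250 ng/mL) and ATP (1.25 mM) stimulation; lower signal means less secretion.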
CtBP-E1A blk = blocks the CtBP interaction with E1A; AlphaScreen GST-E1A/His-CtBP binding, 1536-well; hits give low values; activity change, % (concentration not given with the values); hit rate 0.49% among 340,000; in the data active = activity change below about -65%; inconclusive = mostly about -30% to -63%
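In 5 uL wells, 23 nL compound meets equimolar GST-E1A and His-CtBP (5X stock 125 nM each) for 2 h, 37 °C. Beads (5X, 50 ug/mL) then 1 h, 37 °C, dark.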
TDP1 cell CPT = DT40-hTDP1 cell growth loss with CPT. chicken DT40 Tdp1-/-;hTDP1 cells + 20 nM CPT, ATP luminescence, 48 h. Potency, µM (doses to about 46.2 µM), without a hit: top-dose activity change, negative = growth inhibition, usual class: inhibitors. hit rate 12% among 420,000. AID 686979; also: potency is read from the fitted curve at half-maximal effect; nearly all actives have a fitted effect of over 55% in size
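Chicken DT40 Tdp1-/- cells complemented with human TDP1, 400 cells/well, exposed to compounds plus 20 nM camptothecin for at least 48 h at 37 C; viability read as ATP content by CellTiter-Glo luminescence.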
TDP1 cell noCPT = qHTS for Inhibitors of human tyrosyl-DNA phosphodiesterase 1 (TDP1): qHTS in cells in absence of CPT. DT40 Tdp1-/- hTDP1 cells, no CPT, ATP luminescence, 48 h. Potency, µM (series often up to 46.2 µM), for the others: top-dose activity change, negative = growth inhibition, most hits filed as inhibitors. hit rate 15% among 420,000; also: potency is read from the fitted curve at half-maximal effect; nearly all actives have a fitted effect of over 55% in size
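Growth kinetics read by CellTiter-Glo luminescence after ≥48 hr at 37 °C. Cells: DT40 Tdp1-/- stably carrying human TDP1, 400 per well, compound exposure in the absence of CPT (DMSO vehicle).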
* marks the source's active call; other numbers are inactive results; ? = inconclusive; / = no result given; [ ] = another dose, or the depositor's remark. Sampled rows, rich in hits. Any-hit rate of the full collection: about 18%. Unless noted, calls follow the shape of the dose curve; as a rule, active = well fitted curve in the direction sought with a large enough effect; inconclusive = small, poorly fitted or top-dose-only effect, or another doubt; inactive = no such curve, though single readings can be large; an effect the other way counts as inactive or inconclusive. % is scaled to controls: 0 for no effect and ±100 for the full control effect.

SMILES	Six1-Eya2 blk	TDP1 inh	IL-1B inflam inh	CtBP-E1A blk	TDP1 cell CPT	TDP1 cell noCPT
CCOCCCNC(=O)c1ccc2c(=O)n(CCc3ccccc3)c(=O)[nH]c2c1	/	8.8%	/	/	-3.1%	-19.2%
COc1ccc(Nc2nc3nonc3nc2N2CCCCC2)cc1	-21.2	/	-4.0	-5.0	-2.1%	-17.0%
C(=C\c1ccccc1)/CN1CCN(C(c2cccs2)c2nnnn2C2CCCC2)CC1 (configuration not stated)	-11.0	/	-22.8	-28.4	?	?
CC1CCCC(C)N1NC(=S)Nc1ccc(OC(F)F)cc1 (configuration not stated)	-0.9	9.1%	6.4	-5.4	20.6µM*	?
COC(=O)c1ccc(CSc2nnc3c(n2)[nH]c2ccccc23)cc1	1.1	2.9%	1.6	12.5	-9.6%	-12.6%
Cc1cccc(C)c1-n1nnnc1C(C1CC1)N1CCN(C/C=C/c2ccccc2)CC1 (configuration not stated)	-17.2	/	-20.5	-26.1	?	?
CCOC(=O)c1ccc(NS(=O)(=O)c2cc3c(cc2C)NC(=O)CO3)cc1	-4.1	3.3%	0.4	3.1	-12.3%	3.0%
CCOC(=O)N1CCN(S(=O)(=O)c2ccc(C(=O)N(CCN(C)C)c3nc4ccc(CC)cc4s3)cc2)CC1	-2.1	9.3%	-18.5	-7.8	-12.0%	-5.1%
COc1ccc(C)cc1NC(=O)CNc1ccccc1CN(C)C1CCCCC1	-17.6	1.2%	-3.8	-14.5	18.4µM*	?
CN(C)c1ccc(/C=N/NC2=NS(=O)(=O)c3ccccc32)cc1	-10.5	/	28.4	-28.2	8.8%	6.1%
Cc1ccc(NC(=O)CC2S/C(=N/N=C/C=C/c3ccccc3)NC2=O)cc1Cl (configuration not stated)	9.9	4.7%	20.4	-2.5	4.7%	-5.3%
O=C(CSc1c2c(nc3ccc(Cl)cc13)CCCC2)N1CCN(c2cccc(Cl)c2)CC1	/	-2.3%	/	/	16.4µM*	?
Cc1c(C(=O)N(Cc2ccc(N(C)C)cc2)Cc2ccco2)oc2cc(Br)ccc12	/	9.8%	/	/	23.1µM*	9.2µM*
Cc1cccc(NC(=O)/C=C/c2ccc([N+](=O)[O-])s2)c1	-5.1	5.3%	-97.1*	11.0	2.59µM*	2.59µM*
COC(=O)C1=C(C)N(c2ccc(OC)cc2)C(C)=C(C(=O)OC)C1c1ccccc1	-2.5	2.7%	0.0	/	?	20.6µM*
CCOc1ccc(NC(=O)CCNS(=O)(=O)c2ccc3c(c2)CC(C)N3C(C)=O)cc1 (configuration not stated)	0.2	0.6%	4.2	0.8	14.6µM*	23.1µM*
COc1ccc(C(=O)NCCCN2CCCC2=O)cc1S(=O)(=O)N1CCOCC1	6.1	/	-12.9	-1.7	-3.5%	8.2%
Cc1ccc(CN(Cc2ccco2)C(=O)c2oc3cc(Br)ccc3c2C)cc1	/	7.4%	/	/	?	?
CNC(=O)CCCN1C(=O)c2cccnc2Sc2ccccc21	/	0.6%	/	/	18.4%	16.0%
CCCN1CCN(c2cc3c(cc2F)c(=O)c(S(=O)(=O)c2ccc(CC)cc2)cn3CC)CC1	/	-2.5%	/	/	?	20.6µM*
COc1cccc2cc(C(=O)CS(=O)(=O)c3ccc(Cl)cc3)c(=O)oc12	-10.0	3.0%	-6.5	/	?	?
COCC(C)n1c(SCC(=O)NC(=O)Nc2ccc3c(c2)OCCO3)nc2ccccc2c1=O (configuration not stated)	-8.0	10.5%	-24.7	8.1	?	?
Cc1cc(C(=O)CSc2nc(N)cc(N)n2)c(C)n1-c1cccc(C(F)(F)F)c1	1.2	8.2%	-10.7	14.0	23.1µM*	?
CC(C)CC(=O)NC(c1ccccc1Cl)c1c(O)ccc2ccccc12 (configuration not stated)	-5.6	4.6%	-68.4*	-9.7	?	-112.2%
COc1cc(NC(=O)c2ccccc2Cl)c(OC)cc1NC(=O)CN1CCOCC1	3.6	4.2%	-73.6*	5.3	?	?
SMILES	Six1-Eya2 blk	TDP1 inh	IL-1B inflam inh	CtBP-E1A blk	TDP1 cell CPT	TDP1 cell noCPT
CC(C)(C)NC(=O)C(c1ccccc1F)n1c(=O)c(-c2ccco2)nc2ccccc21 (configuration not stated)	-1.5	/	-12.0	5.9	?	?
CCc1ccccc1Nc1nc(N)nc(CSCC(=O)Nc2ccc(C)c(C)c2)n1	6.7	2.7%	-9.5	/	0.2%	?
CCCCn1cc(S(=O)(=O)c2ccc(CC)cc2)c(=O)c2cc(F)c(N3CCCC(C)C3)cc21 (configuration not stated)	/	0.0%	/	/	23.1µM*	23.1µM*
CCC[C@H]1COCCS(=O)(=O)N1Cc1ccc(Br)cc1	/	/	/	/	?	11.2µM*
CC(=O)c1c(C)[nH]c(C(=O)CSc2nnc(-c3ccccc3)o2)c1C	-8.5	5.2%	5.5	-0.5	16.4µM*	14.6µM*
CCOc1ccc(Oc2c(/C=N/NC(=O)C3CC3)c(C)nn2-c2ccccc2)cc1	-7.2	3.4%	6.2	-8.9	?	14.6µM*
CCCCn1c(=O)c2oc3ccccc3c2n(CC(=O)Nc2cccc(Cl)c2)c1=O	/	2.6%	/	/	-28.6%	-18.5%
Cc1cc(C)n(-c2ccc(C(=O)N3CCN(S(=O)(=O)c4ccc(C(C)C)cc4)CC3)cc2)n1	0.0	2.6%	?	-19.5	?	14.6µM*
CCCCOc1ccc(C(=O)Nc2ccc3c(c2)CCCN3C(=O)c2cccs2)cc1	/	6.2%	/	/	5.8µM*	5.17µM*
COCCNc1nc2c(c(=O)n(Cc3cccc(Br)c3)c(=O)n2C)n1C	-5.0	3.8%	25.8	-3.7	?	23.1µM*
Cc1cc(SCC(=O)N/N=C/c2ccc(O)c(O)c2O)c(C)cc1Br	?	9.1%	23.3	?	3.26µM*	4.61µM*
Cc1ccc(OCc2cccc(S(=O)(=O)N(C)C)c2)c([N+](=O)[O-])n1	-10.7	/	1.8	-3.1	-28.4%	-28.5%
CCc1nc2ccc(C(=O)Nc3cc(-c4ccccc4)ccc3OC)cn2c1N(CC)Cc1cccc(Br)c1	1.8	/	?	3.8	?	?
O=C(CSc1c2c(nc3ccc(Cl)cc13)CCCC2)NCCCN1CCOCC1	-0.1	-4.9%	-92.9*	/	?	?
COc1ccc(C(=O)/C=C/N(C)C)cc1	1.1	5.3%	-2.2	-2.5	-35.7%	-19.9%
Clc1cccc(-c2noc3ncnc(NC4CCCCC4)c23)c1	/	6.4%	/	/	20.6µM*	25.9µM*
